This is part of a sample that, as a whole, favours compounds with a hit. Of some 79,000 tested, about 15% had one in any assay. Values without a mark were called inactive. The source made the active and inactive calls. Rule as the data show it: active = growth inhibition above about 70%; inactive = the rest.

The nature of experiment [1]: NCI Yeast Anticancer Drug Screen. Data for the rad50 strain (AID 155).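 Also: 0% = growth of vehicle-only cultures of the same strain.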 To be noted: S. cerevisiae rad50 strain growth inhibition, active compounds read high. Summed up:
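Relative growth inhibition (compound vs vehicle) was measured in yeast with a defined repair-gene alteration.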

A short description of experiment [2]: NCI Yeast Anticancer Drug Screen. Data for the mec2-1 strain (AID 157). To be noted: S. cerevisiae mec2-1 strain, active compounds read high. Summed up:
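Readout is yeast growth inhibition, normalised to vehicle-treated controls, in the mec2-1 strain exposed to compound.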

A short description of experiment [3]: NCI Yeast Anticancer Drug Screen. Data for the sgs1 mgt1 strain (AID 161).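 Also: 0% = growth of cultures given vehicle only.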 To be noted: S. cerevisiae sgs1 mgt1 strain, active compounds read high. Summed up: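 Percent growth inhibition was derived by comparing compound-exposed mutant yeast with vehicle-exposed cultures. The strain carries alterations in DNA damage repair.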
Experiment [4] is described as follows: NCI Yeast Anticancer Drug Screen. Data for the cln2 rad14 strain (AID 165).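 Also: 0% = growth equal to vehicle treated cultures.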 The conditions noted are these: S. cerevisiae cln2 rad14 strain, active compounds read high. Summed up:
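Relative to vehicle controls, growth inhibition of compound-treated cln2 rad14 yeast was recorded.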

Experiment [5] in a line: NCI Yeast Anticancer Drug Screen. Data for the bub3 strain (AID 167). To be noted: S. cerevisiae bub3 mutant strain, active compounds read high. Summed up: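 Screening used yeast with an engineered genetic alteration affecting cell cycle control. Compound-exposed cultures were compared with vehicle cultures, and reduced growth was taken as inhibition.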
Experiment [6] can be described thus: NCI Yeast Anticancer Drug Screen. Data for the mlh1 rad18 strain (AID 175). The conditions noted are these: S. cerevisiae mlh1 rad18 strain growth inhibition, active compounds read high. An outline of the steps: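 Test agents were incubated with a yeast strain of defined genotype (DNA damage repair defect). Inhibition of growth was derived by comparison with vehicle-exposed cultures.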

The mark [7] stands for this setting: at 5.0 µM (retest, dose inferred, filed as 0.5).
Where [8] appears, read: at 50.0 µM (retest, dose inferred, filed as 5.0).

With `CC(C)(C)NCc1cc(C(C)(C)C)cc(-c2ccc(Cl)cc2)c1O`, the growth inhibition was 26% in experiment [1] (setting [7]); 92% (active) in experiment [1] (setting [8]); 84.8% (active) in experiment [1] (at 50.0 µM); 13% in experiment [2] (setting [7]); 91% (active) in experiment [2] (setting [8]); 88.4% (active) in experiment [2] (at 50.0 µM). Also, the growth inhibition in experiment [3] (setting [7]) is 7%; in experiment [3] (setting [8]) it was 88% (active); in experiment [3] (at 50.0 µM) it was 86.5% (active); in experiment [4] (setting [7]), 44%; in experiment [4] (setting [8]), 55%; in experiment [4] (at 50.0 µM), 76.8% (active). The growth inhibition is 12% in experiment [5] (setting [7]); 91% (active) in experiment [5] (setting [8]); 83.9% (active) in experiment [5] (at 50.0 µM); 25% in experiment [6] (setting [7]); 93% (active) in experiment [6] (setting [8]); 84.6% (active) in experiment [6] (at 50.0 µM).
With `COc1cc2cc[n+]3c4ccc([N+](=O)[O-])cc4ccc3c2cc1OC`, the growth inhibition in experiment [1] (setting [7]) was 73% (active); in experiment [1] (setting [8]), 81% (active); in experiment [1] (at 50.0 µM), 44.8%; in experiment [2] (setting [7]), 14%; in experiment [2] (setting [8]), 73% (active); in experiment [2] (at 50.0 µM), 55.5%. Besides, the growth inhibition was 42% in experiment [3] (setting [7]); 80% (active) in experiment [3] (setting [8]); 70% (active) in experiment [3] (at 50.0 µM); 31% in experiment [4] (setting [7]); 71% (active) in experiment [4] (setting [8]); 68.3% in experiment [4] (at 50.0 µM). The growth inhibition is 43% in experiment [5] (setting [7]); 81% (active) in experiment [5] (setting [8]); 57.7% in experiment [5] (at 50.0 µM); 66% in experiment [6] (setting [7]); 69% in experiment [6] (setting [8]); 46% in experiment [6] (at 50.0 µM).
`O=[N+]([O-])C1=Cc2ccccc2S(=O)(=O)CC1`: the growth inhibition in experiment [1] (setting [7]) is 6%; in experiment [1] (setting [8]), 93% (active); in experiment [1] (at 50.0 µM) it was 92.9% (active); in experiment [2] (setting [7]), 14%; in experiment [2] (setting [8]), 93% (active); in experiment [2] (at 50.0 µM), 92.2% (active). Also, the growth inhibition in experiment [3] (setting [7]) was 14%; in experiment [3] (setting [8]), 95% (active); in experiment [3] (at 50.0 µM), 92.7% (active); in experiment [4] (setting [7]), -8%; in experiment [4] (setting [8]) it was 83% (active); in experiment [4] (at 50.0 µM), 63.5%. The growth inhibition is -24% in experiment [5] (setting [7]); 85% (active) in experiment [5] (setting [8]); 90.5% (active) in experiment [5] (at 50.0 µM); 21% in experiment [6] (setting [7]); 97% (active) in experiment [6] (setting [8]); 97.9% (active) in experiment [6] (at 50.0 µM).
In the case of `O=C(c1cccnc1)N(C1CCCCC1)C1CCCCC1`, the growth inhibition was 3% in experiment [1] (setting [7]); 4% in experiment [1] (setting [8]); 2.25% in experiment [1] (at 50.0 µM); -2% in experiment [2] (setting [7]); 8% in experiment [2] (setting [8]); -6.85% in experiment [2] (at 50.0 µM). Also, the growth inhibition in experiment [3] (setting [7]) is 2%; in experiment [3] (setting [8]), 6%; in experiment [3] (at 50.0 µM), 3.4%; in experiment [4] (setting [7]) it was 1%; in experiment [4] (setting [8]), 9%; in experiment [4] (at 50.0 µM), 11.8%. For the same molecule, the growth inhibition is 1% in experiment [5] (setting [7]); 12% in experiment [5] (setting [8]); 0.35% in experiment [5] (at 50.0 µM); -10% in experiment [6] (setting [7]); 6% in experiment [6] (setting [8]); -2.25% in experiment [6] (at 50.0 µM).
For the molecule `CN(Cc1cc(C(C)(C)C)cc(Br)c1O)Cc1cc(C(C)(C)C)cc(Br)c1O`, the growth inhibition in experiment [1] (setting [7]) was 2%; in experiment [1] (setting [8]), 24%; in experiment [1] (at 50.0 µM), 72% (active); in experiment [2] (setting [7]), -2%; in experiment [2] (setting [8]), 91% (active); in experiment [2] (at 50.0 µM) it was 86.2% (active). Besides, the growth inhibition in experiment [3] (setting [7]) was -9%; in experiment [3] (setting [8]), 64%; in experiment [3] (at 50.0 µM), 58.8%; in experiment [4] (setting [7]) it was -11%; in experiment [4] (setting [8]), 87% (active); in experiment [4] (at 50.0 µM), 89.5% (active). In addition, the growth inhibition was -11% in experiment [5] (setting [7]); 71% (active) in experiment [5] (setting [8]); 81.3% (active) in experiment [5] (at 50.0 µM); -8% in experiment [6] (setting [7]); 84% (active) in experiment [6] (setting [8]); 61.1% in experiment [6] (at 50.0 µM).

For the origin of these results see PubChem BioAssay (NCI).
